Screening data from PubChem BioAssay.
An excerpt weighted towards active compounds, which were near 12% of everything screened.
PLK1 PBD inh = qHTS for Inhibitors of PLK1-PDB (polo-like kinase 1 - polo-box domain): Primary Screen. Serine/threonine-protein kinase PLK1 (Homo sapiens), P53350. Plk1 PBD binding of FITC phosphopeptide, fluorescence polarization. Potency, µM, for the others: max response, negative = inhibition, usual class: inhibitors. hit rate 2.8% among 360,000. AID 720504, 2013; further: series mostly up to about 57 µM; on the % scale 0 is the no-effect control and ±100 the full control effect; nearly all actives have a fitted effect of over 65% in size
G9a block = qHTS Assay for Inhibitors of Histone Lysine Methyltransferase G9a; G9a H3K9 monomethylation, AlphaScreen, 2 h; Potency, µM (series often up to 102 µM), for inactives: top-dose activity, negative = inhibition, usual class: inhibitors; hit rate 8.8% among 350,000; AID 504332, 2011; further: on the % scale 0 is the no-effect control and ±100 the full control effect; nearly all actives have a fitted effect of over 75% in size
Target sequence (Q96KQ7 913-1193 limits assumed): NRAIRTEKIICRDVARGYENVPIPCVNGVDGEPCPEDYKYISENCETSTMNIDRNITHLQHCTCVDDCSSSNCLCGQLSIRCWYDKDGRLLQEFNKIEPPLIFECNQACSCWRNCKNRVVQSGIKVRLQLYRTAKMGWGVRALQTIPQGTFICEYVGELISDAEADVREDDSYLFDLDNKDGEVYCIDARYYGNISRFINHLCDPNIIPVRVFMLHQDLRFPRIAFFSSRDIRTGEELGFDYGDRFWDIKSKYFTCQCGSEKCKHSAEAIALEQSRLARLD
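Quantitative HTS format: methyltransferase activity on a biotin-tagged H3K9 peptide is measured by AlphaScreen, using a rabbit anti-monomethyl-H3K9 antibody with streptavidin donor and anti-IgG acceptor beads. Final levels are 20 nM enzyme, 500 nM peptide, 20 uM SAM; 2 h RT.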
Sfp PPTase inh = qHTS Assay for Inhibitors of Bacillus subtilis Sfp phosphopantetheinyl transferase (PPTase); 4'-phosphopantetheinyl transferase ffp (Bacillus subtilis), Q9F4F7; Biochemical Sfp PPTase activity, qHTS; Potency, µM, inactives show largest response in the series, negative = inhibition, most hits filed as inhibitors; hit rate 3.5% among 310,000; AID 1490, 2009;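 further: the enzyme is Sfp with the accession as filed and its product quenches rhodamine fluorescence; 0% = enzyme reaction without inhibitor and -100% = no enzyme wells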
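Sfp 15 nM + cpd, 15 min RT; start w/ rhodamine-CoA 5 uM, BHQ-2-YbbR 12.5 uM (final); 50 mM Hepes pH 7.6, 10 mM MgCl2, 0.01% NP-40, 0.01% BSA; read 525/598 nm at 0 and 30 min.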
JMJD2A Tudor inh = qHTS Assay for Inhibitors of JMJD2A-Tudor Domain; hit rate 4.4% among 390,000; AlphaScreen JMJD2A-Tudor / H3K4me3 peptide binding; Lysine-specific demethylase 4A (Homo sapiens), O75164; Potency, µM (titrated, usually from 114 µM), without a hit: at the highest dose activity change, negative = inhibition, actives largely listed as inhibitors; further: on the % scale 0 is the no-effect control and ±100 the full control effect; nearly all actives have a fitted effect of over 50% in size
BAZ2B inh = qHTS Assay for Inhibitors of BAZ2B; Potency, µM (highest dose often 114 µM), for inactives: at the top dose activity change, negative = inhibition, most hits filed as inhibitors; Bromodomain adjacent to zinc finger domain protein 2B (Homo sapiens), Q9UIF8; hit rate 4.4% among 360,000; AlphaScreen BAZ2B-H3K14Ac peptide displacement; further: on the % scale 0 is the no-effect control and ±100 the full control effect; nearly all actives have a fitted effect of over 60% in size
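Compounds, titrated to a top concentration of 110 uM, were incubated 30 min at room temperature with preformed BAZ2B/acetyl-K14 H3 peptide complex (50 nM each). Proximity signal was measured by AlphaScreen after 20 min with beads.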
HP1b binding inh = HTS for Inhibitors of HP1-beta Chromodomain Interactions with Methylated Histone Tails; Chromobox protein homolog 1 (Homo sapiens), P83916; AlphaScreen HP1-beta / biotin-H3K9me3 peptide binding; AID 540317, 2011; Potency, µM (doses to about 114 µM), for the others: top-dose activity change, negative = inhibition, most hits filed as inhibitors; hit rate 0.56% among 390,000; further: nearly all actives have a fitted effect of over 70% in size
Target sequence (P83916 whole entry, looked up): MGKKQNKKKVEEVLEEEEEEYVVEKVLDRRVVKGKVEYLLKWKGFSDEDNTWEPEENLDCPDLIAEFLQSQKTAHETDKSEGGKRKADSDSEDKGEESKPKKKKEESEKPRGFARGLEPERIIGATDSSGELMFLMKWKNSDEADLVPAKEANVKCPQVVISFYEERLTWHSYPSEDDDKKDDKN
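HP1-beta protein (50 nM final) preincubated 30 min at room temperature with biotinylated H3(1-18)K9me3 peptide (50 nM) in PBS pH 7.4, 0.01% Tween-20, then compound added for 30 min. AlphaScreen streptavidin donor/nickel chelate acceptor beads (10 ug/mL final), 30 min dark, luminescence read.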
Numbers without * were called inactive; ? = inconclusive; · = not tested or not shown; [ ] = dose if it differs, or a comment. The call rests on the fitted dose curve; in most records, active means well fitted curve in the direction sought with a large enough effect; inconclusive means small, poorly fitted or top-dose-only effect, or another doubt; inactive means no such curve, though single readings can be large; an effect the other way counts as inactive or inconclusive. Potency means the concentration at half of the fitted maximal effect.

SMILES	PLK1 PBD inh	G9a block	Sfp PPTase inh	JMJD2A Tudor inh	BAZ2B inh	HP1b binding inh
CC(=O)c1ccc(NC(=O)CC2Sc3ccccc3NC2=O)cc1 (configuration not stated)	·	-6%[59 µM]	·	-9%	4%	11%
OC(COC(c1ccc(F)cc1)c1ccc(F)cc1)CN1CCc2ccccc2C1 (configuration not stated)	-1%	4.5µM*	-19%	18µM*	45µM*	?
O=C(Nc1cnc(N2CCC(N3CCCCC3)CC2)c(C(=O)O)c1)c1ccc(Br)cc1	·	?	·	79µM*	?	-3%
O=C(NCCSc1ccccc1)c1cccnc1	-18%	?	-9%	-10%	6%	-3%
CC(C)C(=O)Nc1ccc(N2CCN(c3ccc(F)cc3)CC2)cc1	1%	0%	20%	-6%	-3%	33%
CCCCCNCC(=O)Nc1cccc(C(=O)Nc2cccc(C(F)(F)F)c2)c1	2%	·	32µM*	5µM*	?	?
COC(=O)c1ccc(N=NNc2ccccc2)cc1	-9%	8.9µM*	?	-25%	?	6%
C#CCOCCOCCOCCNc1nc(N2CCN(C(=O)Cn3cc(CCCN=C(N)N)nn3)CC2)nc(N2CCN(C(=O)[C@H]([C@@H](C)CC)n3cc(CCCCN)nn3)CC2)n1	-5%	?	·	-5%	7%	34%
CCOC(=O)C1C(=O)C(C(C)=O)C(=O)CC1CC(C)SCC (configuration not stated)	-5%	?	-12%	89µM*	-9%	-2%
C/C=C(\C)CN1CCN(c2cc(C)ccc2C)CC1	2%	1.3µM*	?	5.6µM*	-33%	?
CC(C)n1nnnc1SCC(=O)c1ccc2c(c1)OCCO2	30µM*	-8%	-3%	11%[11.4 µM]	10%	-17%
Cc1ccc(NC(=S)N(N)CCO)cc1	?	45µM*	?	?	79µM*	17%
CCOc1ccc(N2Cc3ccccc3C2)cc1	-12%	2.5µM*	3%	-22%	·	15%
COc1ccc2c(c1)c(C(C)=O)c(C)n2C	-8%	22%	9%	-5%	-21%	23%
Cc1cc2nc(/N=C(\N)NC(=O)N3c4ccccc4Sc4ccccc43)nc(C)c2cc1C	-5%	50µM*	7%	-35%	-35%	6%
COc1cc(OC)cc(C(=O)NC(=S)NCc2ccco2)c1	-6%	45µM*	-13%	-34%	-7%	0%
C#CCOCCOCCOCCNc1nc(N2CCN(C(=O)CCCCCCCCCCNC(=O)[C@H]([C@@H](C)CC)n3cc(CCCCCN)nn3)CC2)nc(N2CCN(C(=O)CCCCCCCCCCNC(=O)[C@H](CO)n3cc(CCCCCN)nn3)CC2)n1	-3%	1%[2.33 µM]	·	?	?	-20%
CC1=CC(C)C2COC(c3ccc[n+](C)c3)C1C2C (configuration not stated)	-2%	7.1µM*	8%	1%	-34%	-2%
COc1ccc2c(c1)NC(C)(C)C=C2C	-29%	40µM*	?	63µM*	40µM*	45µM*
Cc1ccc(C2=Nc3ccccc3N(CC(=O)Nc3cccc(F)c3)C(=O)C2)cc1C	·	-5%[59 µM]	·	?	7%	70%
CC(=O)c1cccc(NC(=O)c2sc(-n3nc(C)c(CCC(C)C)c3C)nc2C)c1	·	9%[59 µM]	·	-12%	-11%	35%
Cc1cccc(CN2CCNC2=O)c1	-4%	?	14%	4%	1%	35%
CCn1c(C)c(C)c2cc(C(=O)NCC(C)c3ccccc3)ccc21 (configuration not stated)	·	-33%[59 µM]	·	?	-37%	-8%
CCN=c1scc(-c2cccs2)n1/N=C/c1cc(OC)ccc1O	-6%	?	?	40µM*	13µM*	14µM*
O=C(COC(=O)CNC(=O)c1cccc(Br)c1)Nc1nnc(-c2ccccc2)o1	-1%	-13%[12.7 µM]	·	-3%	12%	30%
SMILES	PLK1 PBD inh	G9a block	Sfp PPTase inh	JMJD2A Tudor inh	BAZ2B inh	HP1b binding inh
Cc1cc2occ(CC(=O)NCc3cccs3)c2cc1C(C)C	-13%	-13%[59 µM]	1%	-7%	3%	22%
COc1ccc(C(c2c(O)ccc3ccccc23)N2CCOCC2)c(OC)c1 (configuration not stated)	?	32µM*	-23%	89µM*	-10%	-4%
COC(=O)C1=C(C(=O)OC)[C@@H]2N(Cc3ccccc3)c3ccccc3[C@@]23C[C@@H](C(=O)OC)N(S(=O)(=O)c2ccc(C)cc2)C3=N1	·	·	-5%	·	·	·
O=[N+]([O-])c1cccc(-c2nc(Oc3ccc(Cl)cc3)c3ccccc3n2)c1	·	11µM*	-30%	·	?	·
COc1ccc(NCCC(O)c2ccc(Cl)cc2)cc1 (configuration not stated)	-5%	?	-6%	56µM*	45µM*	?
Cc1cc(N2C(=O)Cc3ccccc3C2=O)ccc1C(C)C	-5%	16%	0%	-19%	3%	18%
Cc1ccc(S(=O)(=O)N/N=C\c2cn(CC(N)=O)c3ccccc23)cc1C	-1%	79µM*	7%	-18%	?	26%
OCCCNc1ccccc1	·	1%[12.7 µM]	1%	·	·	·
O=C(O)c1ccc2c(c1)C1C=CCC1C(c1ccncc1)N2 (configuration not stated)	1%	?	?	-3%	56µM*	27%
FC(F)(F)c1ccccc1-c1cncnc1NCc1ccccc1	·	9%[0.501 µM]	-2%	·	·	·
Cc1ccc(-c2n[nH]c(=S)c3ccccc23)cc1	?	32µM*	-5%	-4%	3%	57%
CC(C)CN(C(=O)Cn1c(Cl)nc2c1c(=O)n(C)c(=O)n2C)C1CCS(=O)(=O)C1 (configuration not stated)	-4%	-20%	·	-9%	1%	22%
c1ccc(CNc2nc(-c3cccs3)nc3ccccc23)cc1	-1%	10%[59 µM]	-15%	-4%	-2%	54%
